Assay results reported in paper PMC7862700, “An all-to-all approach to the identification of sequence-specific readers for epigenetic DNA modifications on cytosine”.

Legend:
Experiment in all cases: DAPPL (digital affinity profiling via proximity ligation, sequencing); 10 mM Tris-HCl pH 7.5, 50 mM NaCl, 1 mM DTT, 4% glycerol, room temperature, 30 min; GST-TFs on glutathione beads, 16-mer random dsDNA library, 0.1% formaldehyde crosslink after washing; high values mean tight binding
FLI1 = target: T1, FLI1 (Homo sapiens, UniProt Q01543 1-452); settings: protein: recombinant; tags: N-terminal GST; dsDNA, one strand shown
T1 sequence: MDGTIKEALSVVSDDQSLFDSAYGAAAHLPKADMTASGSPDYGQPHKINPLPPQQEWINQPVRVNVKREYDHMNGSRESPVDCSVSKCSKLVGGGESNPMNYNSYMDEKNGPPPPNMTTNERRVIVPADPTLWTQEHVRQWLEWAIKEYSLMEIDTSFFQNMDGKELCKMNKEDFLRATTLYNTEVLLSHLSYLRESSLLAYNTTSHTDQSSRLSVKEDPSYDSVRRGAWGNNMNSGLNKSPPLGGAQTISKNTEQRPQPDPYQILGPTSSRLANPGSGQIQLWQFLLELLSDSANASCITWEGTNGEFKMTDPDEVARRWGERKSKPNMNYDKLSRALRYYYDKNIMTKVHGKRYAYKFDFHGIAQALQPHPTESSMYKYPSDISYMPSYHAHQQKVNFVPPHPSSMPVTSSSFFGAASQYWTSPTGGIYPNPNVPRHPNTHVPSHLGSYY
Procedure, shortened: (§1)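 Human transcription factors carrying a GST fusion were produced in yeast, bound to glutathione beads, tagged with DNA barcodes and pooled together with a tag-only sample. Each pool was held with 200 nmole of a random double-stranded 16-mer DNA library in Tris/NaCl/DTT/glycerol buffer for 30 min at room temperature, then washed, crosslinked in 0.1% formaldehyde, proximity-ligated with BsaI/T4 ligase (1 h, 37 °C), PCR-amplified and sequenced on an Illumina NextSeq500. Binding signal is the read frequency of each hexamer for a given factor divided by its frequency in the tag-only sample.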

ELK1 = target: T2, ELK1 (Homo sapiens, UniProt P19419 1-428); settings: protein: recombinant; tags: N-terminal GST; dsDNA, one strand shown
T2 sequence: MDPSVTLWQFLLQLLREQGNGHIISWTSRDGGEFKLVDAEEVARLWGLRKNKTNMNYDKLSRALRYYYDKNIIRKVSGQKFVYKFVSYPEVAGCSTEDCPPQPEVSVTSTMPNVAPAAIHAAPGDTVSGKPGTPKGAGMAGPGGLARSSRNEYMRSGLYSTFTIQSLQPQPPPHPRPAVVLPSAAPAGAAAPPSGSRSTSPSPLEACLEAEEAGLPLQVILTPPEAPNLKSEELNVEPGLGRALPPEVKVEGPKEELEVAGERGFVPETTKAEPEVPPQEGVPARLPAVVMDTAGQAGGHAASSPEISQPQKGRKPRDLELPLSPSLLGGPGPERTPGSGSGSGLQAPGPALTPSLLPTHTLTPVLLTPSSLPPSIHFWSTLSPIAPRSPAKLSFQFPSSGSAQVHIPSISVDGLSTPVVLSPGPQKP
Procedure, shortened: as §1

GABPA = target: T3, GABPA (Homo sapiens, UniProt Q06546 1-454); settings: protein: recombinant; tags: N-terminal GST; dsDNA, one strand shown
T3 sequence: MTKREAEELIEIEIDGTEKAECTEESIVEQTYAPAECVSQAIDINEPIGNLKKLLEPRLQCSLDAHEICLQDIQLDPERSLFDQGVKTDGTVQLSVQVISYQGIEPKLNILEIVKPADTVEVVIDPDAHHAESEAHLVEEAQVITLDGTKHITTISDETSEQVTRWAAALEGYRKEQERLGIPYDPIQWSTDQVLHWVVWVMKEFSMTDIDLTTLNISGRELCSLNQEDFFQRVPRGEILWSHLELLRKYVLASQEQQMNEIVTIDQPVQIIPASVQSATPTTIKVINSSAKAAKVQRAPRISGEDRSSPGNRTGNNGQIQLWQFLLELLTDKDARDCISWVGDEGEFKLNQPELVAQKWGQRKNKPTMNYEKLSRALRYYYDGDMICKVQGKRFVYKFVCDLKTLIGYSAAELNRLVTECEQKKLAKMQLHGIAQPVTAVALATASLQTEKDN
Procedure, shortened: as §1

ERG = target: T4, ERG (Homo sapiens, UniProt P11308 1-479); settings: protein: recombinant; tags: N-terminal GST; dsDNA, one strand shown
T4 sequence: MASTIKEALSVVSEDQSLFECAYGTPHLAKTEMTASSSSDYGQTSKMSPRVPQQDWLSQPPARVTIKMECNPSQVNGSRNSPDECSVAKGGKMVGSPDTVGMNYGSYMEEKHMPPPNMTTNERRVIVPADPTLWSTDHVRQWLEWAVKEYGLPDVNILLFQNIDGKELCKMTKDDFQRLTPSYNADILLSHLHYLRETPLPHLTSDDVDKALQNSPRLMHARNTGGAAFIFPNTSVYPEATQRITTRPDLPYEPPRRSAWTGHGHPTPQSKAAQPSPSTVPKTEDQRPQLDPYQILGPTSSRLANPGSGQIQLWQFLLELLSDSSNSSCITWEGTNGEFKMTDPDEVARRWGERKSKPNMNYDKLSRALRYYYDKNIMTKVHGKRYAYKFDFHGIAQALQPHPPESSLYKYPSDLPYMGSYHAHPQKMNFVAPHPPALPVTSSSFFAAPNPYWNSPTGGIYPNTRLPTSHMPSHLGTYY
Procedure, shortened: as §1

ELF1 = ELF1 (Homo sapiens, UniProt P32519 1-619); settings: protein: recombinant; tags: N-terminal GST; dsDNA, one strand shown
Sequence of ELF1 (P32519 whole entry): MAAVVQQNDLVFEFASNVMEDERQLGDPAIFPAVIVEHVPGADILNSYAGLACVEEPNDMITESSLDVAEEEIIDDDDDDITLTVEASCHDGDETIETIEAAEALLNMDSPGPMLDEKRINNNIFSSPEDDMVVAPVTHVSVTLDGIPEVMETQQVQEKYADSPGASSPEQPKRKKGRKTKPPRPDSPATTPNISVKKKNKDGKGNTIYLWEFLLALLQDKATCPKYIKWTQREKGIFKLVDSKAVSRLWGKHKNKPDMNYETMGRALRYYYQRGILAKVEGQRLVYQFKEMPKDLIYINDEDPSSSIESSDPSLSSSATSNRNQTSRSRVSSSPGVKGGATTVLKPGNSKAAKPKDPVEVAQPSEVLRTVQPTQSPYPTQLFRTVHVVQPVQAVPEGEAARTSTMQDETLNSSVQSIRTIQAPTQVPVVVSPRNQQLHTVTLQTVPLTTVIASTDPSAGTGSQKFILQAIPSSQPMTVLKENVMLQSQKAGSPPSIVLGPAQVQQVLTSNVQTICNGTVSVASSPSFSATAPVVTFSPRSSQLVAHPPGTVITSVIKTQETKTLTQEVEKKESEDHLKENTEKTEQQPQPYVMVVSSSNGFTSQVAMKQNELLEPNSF
Procedure, shortened: as §1

EHF = target: T5, EHF (Homo sapiens, UniProt Q9NZC4 1-300); settings: protein: recombinant; tags: N-terminal GST; dsDNA, one strand shown
T5 sequence: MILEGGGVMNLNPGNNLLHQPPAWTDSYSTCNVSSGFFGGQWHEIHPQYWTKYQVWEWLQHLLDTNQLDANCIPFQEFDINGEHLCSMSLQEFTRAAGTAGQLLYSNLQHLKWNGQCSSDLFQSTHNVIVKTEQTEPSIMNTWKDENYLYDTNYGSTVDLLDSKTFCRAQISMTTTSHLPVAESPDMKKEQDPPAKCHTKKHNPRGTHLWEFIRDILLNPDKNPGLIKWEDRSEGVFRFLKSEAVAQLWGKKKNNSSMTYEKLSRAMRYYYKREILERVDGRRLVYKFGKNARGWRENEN
Procedure, shortened: as §1

SPI1 = SPI1 (Homo sapiens, UniProt P17947 1-270); settings: protein: recombinant; tags: N-terminal GST; dsDNA, one strand shown
Procedure, shortened: as §1

SPIB = SPIB (Homo sapiens, UniProt Q01892 1-262); settings: protein: recombinant; tags: N-terminal GST; dsDNA, one strand shown
Sequence of SPIB (Q01892 whole entry): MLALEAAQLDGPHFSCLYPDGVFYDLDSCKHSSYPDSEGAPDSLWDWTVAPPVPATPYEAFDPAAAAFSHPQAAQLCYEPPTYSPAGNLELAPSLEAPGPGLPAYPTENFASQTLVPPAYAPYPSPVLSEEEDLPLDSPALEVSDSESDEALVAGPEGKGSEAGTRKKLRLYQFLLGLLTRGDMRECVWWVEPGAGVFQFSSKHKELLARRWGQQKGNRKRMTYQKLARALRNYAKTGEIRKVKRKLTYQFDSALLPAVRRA
Procedure, shortened: as §1

ELK3 = target: T6, ELK3 (Homo sapiens, UniProt P41970 1-407); settings: protein: recombinant; tags: N-terminal GST; dsDNA, one strand shown
T6 sequence: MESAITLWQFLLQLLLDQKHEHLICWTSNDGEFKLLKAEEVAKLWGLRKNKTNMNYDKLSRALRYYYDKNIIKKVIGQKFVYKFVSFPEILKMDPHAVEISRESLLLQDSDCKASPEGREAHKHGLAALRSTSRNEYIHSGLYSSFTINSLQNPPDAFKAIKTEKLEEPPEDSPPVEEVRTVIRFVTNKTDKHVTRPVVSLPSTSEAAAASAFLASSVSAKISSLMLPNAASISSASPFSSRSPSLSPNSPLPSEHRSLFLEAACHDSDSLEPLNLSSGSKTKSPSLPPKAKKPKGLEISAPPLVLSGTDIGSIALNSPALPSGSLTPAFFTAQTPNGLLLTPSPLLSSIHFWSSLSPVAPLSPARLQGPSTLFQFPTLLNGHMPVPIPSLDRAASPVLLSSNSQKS
Procedure, shortened: as §1

FEV = target: T7, FEV (Homo sapiens, UniProt Q99581 1-238); settings: protein: recombinant; tags: N-terminal GST; dsDNA, one strand shown
T7 sequence: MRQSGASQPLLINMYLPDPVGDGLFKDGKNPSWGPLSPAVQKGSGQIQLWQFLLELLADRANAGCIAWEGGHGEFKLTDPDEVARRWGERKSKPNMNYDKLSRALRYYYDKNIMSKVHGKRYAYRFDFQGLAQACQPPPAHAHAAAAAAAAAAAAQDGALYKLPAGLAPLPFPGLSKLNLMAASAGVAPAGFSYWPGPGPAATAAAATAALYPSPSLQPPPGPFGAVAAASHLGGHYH
Procedure, shortened: as §1

ETV5 = ETV5 (Homo sapiens, UniProt P41161 1-510); settings: protein: recombinant; tags: N-terminal GST; dsDNA, one strand shown
Sequence of ETV5 (P41161 whole entry): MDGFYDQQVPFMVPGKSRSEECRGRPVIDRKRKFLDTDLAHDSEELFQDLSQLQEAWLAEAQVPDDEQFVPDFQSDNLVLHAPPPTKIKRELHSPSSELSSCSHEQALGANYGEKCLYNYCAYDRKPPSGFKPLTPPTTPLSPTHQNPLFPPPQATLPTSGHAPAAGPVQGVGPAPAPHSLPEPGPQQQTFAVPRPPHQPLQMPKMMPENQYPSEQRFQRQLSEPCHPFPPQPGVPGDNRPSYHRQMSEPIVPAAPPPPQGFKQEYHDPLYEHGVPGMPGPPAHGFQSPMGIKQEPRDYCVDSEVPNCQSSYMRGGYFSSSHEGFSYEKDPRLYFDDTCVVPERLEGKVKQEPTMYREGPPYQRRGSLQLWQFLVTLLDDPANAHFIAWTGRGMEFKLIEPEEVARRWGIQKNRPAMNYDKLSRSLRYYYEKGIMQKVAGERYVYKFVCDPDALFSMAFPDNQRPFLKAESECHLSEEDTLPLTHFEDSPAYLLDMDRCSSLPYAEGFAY
Procedure, shortened: as §1

HSF1 = HSF1 (Homo sapiens, UniProt Q00613 1-529); settings: protein: recombinant; tags: N-terminal GST; chain copies: 3; dsDNA, one strand shown
Sequence of HSF1 (Q00613 whole entry): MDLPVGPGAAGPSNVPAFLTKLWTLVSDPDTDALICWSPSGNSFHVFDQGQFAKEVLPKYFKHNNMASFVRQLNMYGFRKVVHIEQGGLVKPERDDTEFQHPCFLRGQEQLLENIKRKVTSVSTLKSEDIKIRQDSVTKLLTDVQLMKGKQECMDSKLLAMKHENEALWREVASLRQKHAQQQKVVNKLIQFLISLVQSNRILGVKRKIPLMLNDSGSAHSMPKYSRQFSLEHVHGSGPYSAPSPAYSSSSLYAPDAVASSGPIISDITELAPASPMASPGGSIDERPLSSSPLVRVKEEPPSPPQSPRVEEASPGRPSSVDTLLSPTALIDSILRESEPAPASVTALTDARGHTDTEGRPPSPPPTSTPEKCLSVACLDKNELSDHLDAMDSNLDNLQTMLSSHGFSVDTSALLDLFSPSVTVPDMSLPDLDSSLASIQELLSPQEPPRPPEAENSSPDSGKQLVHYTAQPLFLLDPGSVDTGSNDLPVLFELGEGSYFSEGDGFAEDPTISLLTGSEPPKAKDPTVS
Procedure, shortened: as §1

SPIC = target: T8, SPIC (Homo sapiens, UniProt Q8N5J4 1-248); settings: protein: recombinant; tags: N-terminal GST; dsDNA, one strand shown
T8 sequence: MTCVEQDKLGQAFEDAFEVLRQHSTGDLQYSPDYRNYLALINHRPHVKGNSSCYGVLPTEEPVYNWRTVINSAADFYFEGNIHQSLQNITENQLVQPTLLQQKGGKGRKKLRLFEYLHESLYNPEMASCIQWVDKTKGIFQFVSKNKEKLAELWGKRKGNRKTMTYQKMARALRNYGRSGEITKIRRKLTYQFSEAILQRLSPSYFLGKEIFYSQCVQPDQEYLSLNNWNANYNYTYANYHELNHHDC
Procedure, shortened: as §1

ELF4 = ELF4 (Homo sapiens, UniProt Q99607 1-663); settings: protein: recombinant; tags: N-terminal GST; dsDNA, one strand shown
Sequence of ELF4 (Q99607 whole entry): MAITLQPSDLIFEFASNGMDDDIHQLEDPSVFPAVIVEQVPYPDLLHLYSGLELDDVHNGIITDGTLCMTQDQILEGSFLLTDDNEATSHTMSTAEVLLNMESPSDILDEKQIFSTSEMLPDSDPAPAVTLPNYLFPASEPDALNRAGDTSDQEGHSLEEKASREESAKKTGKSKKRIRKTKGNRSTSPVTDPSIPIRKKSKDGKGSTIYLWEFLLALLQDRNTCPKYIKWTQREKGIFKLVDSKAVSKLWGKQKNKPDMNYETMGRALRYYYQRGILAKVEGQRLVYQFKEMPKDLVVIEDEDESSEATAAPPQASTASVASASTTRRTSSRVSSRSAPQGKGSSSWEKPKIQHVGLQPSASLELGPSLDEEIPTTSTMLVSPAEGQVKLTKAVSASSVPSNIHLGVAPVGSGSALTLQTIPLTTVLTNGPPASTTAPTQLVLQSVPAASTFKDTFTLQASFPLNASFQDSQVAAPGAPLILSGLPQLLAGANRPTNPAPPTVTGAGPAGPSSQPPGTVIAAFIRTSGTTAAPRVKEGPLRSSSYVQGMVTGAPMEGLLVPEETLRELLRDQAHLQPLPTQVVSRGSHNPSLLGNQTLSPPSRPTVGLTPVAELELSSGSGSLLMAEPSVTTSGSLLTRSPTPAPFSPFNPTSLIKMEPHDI
Procedure, shortened: as §1

ELK4 = target: T9, ELK4 (Homo sapiens, UniProt P28324-2 1-405); settings: protein: recombinant; tags: N-terminal GST; dsDNA, one strand shown
T9 sequence: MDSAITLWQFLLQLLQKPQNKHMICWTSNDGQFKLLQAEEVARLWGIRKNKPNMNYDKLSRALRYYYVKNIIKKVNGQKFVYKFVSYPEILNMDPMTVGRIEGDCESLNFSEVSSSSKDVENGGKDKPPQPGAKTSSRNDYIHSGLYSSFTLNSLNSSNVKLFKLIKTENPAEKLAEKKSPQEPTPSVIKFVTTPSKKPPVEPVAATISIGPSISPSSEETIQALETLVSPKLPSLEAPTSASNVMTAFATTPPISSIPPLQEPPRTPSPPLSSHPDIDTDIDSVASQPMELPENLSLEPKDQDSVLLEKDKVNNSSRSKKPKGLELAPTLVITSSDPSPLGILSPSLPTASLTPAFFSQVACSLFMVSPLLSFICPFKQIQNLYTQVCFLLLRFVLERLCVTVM
Procedure, shortened: as §1

ETV2 = target: T10, ETV2 (Homo sapiens, UniProt O00321 1-342); settings: protein: recombinant; tags: N-terminal GST; dsDNA, one strand shown
T10 sequence: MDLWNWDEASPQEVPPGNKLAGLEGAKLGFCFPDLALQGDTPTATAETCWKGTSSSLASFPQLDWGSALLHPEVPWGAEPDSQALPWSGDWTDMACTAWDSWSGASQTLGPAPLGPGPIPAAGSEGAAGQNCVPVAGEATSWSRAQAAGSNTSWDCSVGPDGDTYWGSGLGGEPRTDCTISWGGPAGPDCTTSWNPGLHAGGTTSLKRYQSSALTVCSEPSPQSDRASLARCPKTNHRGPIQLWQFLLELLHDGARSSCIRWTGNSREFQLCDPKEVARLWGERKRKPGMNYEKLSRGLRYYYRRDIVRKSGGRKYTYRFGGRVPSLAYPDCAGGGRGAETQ
Procedure, shortened: as §1

ELF3 = target: T11, ELF3 (Homo sapiens, UniProt P78545 1-371); settings: protein: recombinant; tags: N-terminal GST; dsDNA, one strand shown
T11 sequence: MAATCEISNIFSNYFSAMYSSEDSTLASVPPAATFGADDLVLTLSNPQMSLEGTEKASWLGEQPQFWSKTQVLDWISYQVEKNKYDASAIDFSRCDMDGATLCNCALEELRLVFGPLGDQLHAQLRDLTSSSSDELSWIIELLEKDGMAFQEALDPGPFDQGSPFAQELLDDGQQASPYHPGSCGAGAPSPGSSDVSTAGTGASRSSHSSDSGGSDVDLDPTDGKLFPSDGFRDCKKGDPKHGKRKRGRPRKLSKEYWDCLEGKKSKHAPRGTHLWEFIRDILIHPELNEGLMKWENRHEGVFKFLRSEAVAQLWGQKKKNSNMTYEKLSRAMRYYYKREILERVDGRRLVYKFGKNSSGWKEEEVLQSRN
Procedure, shortened: as §1

CRX = CRX (Homo sapiens, UniProt O43186 1-299); settings: protein: recombinant; tags: N-terminal GST; dsDNA, one strand shown
Sequence of CRX (O43186 whole entry): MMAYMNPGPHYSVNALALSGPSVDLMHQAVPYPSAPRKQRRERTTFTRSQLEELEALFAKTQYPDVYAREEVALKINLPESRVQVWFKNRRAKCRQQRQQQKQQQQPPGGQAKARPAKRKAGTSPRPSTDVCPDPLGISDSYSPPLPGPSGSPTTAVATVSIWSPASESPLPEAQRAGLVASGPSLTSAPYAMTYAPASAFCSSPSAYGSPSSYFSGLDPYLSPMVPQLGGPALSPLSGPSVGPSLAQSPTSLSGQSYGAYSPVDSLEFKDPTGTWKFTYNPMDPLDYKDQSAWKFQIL
Procedure, shortened: as §1

ETV1 = ETV1 (Homo sapiens, UniProt P50549 1-477); settings: protein: recombinant; tags: N-terminal GST; dsDNA, one strand shown
Sequence of ETV1 (P50549 whole entry): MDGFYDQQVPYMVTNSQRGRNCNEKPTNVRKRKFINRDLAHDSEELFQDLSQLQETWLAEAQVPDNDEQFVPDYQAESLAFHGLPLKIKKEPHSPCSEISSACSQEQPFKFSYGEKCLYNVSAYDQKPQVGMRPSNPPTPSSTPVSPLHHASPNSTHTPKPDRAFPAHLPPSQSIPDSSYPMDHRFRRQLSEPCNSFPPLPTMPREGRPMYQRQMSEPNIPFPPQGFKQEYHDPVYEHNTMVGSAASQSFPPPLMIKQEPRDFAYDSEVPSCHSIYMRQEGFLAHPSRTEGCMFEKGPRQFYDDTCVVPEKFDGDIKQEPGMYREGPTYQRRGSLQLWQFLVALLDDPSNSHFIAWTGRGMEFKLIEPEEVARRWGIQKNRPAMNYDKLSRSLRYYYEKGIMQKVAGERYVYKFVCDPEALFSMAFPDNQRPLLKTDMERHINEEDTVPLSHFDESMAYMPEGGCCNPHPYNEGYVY
Procedure, shortened: as §1

In the case of CACCTT, the binding signal (FLI1) is reported as 1.36 fold enrichment (6-mer frequency, TF over GST control), the binding signal (ELK1) is reported as 1.28 fold enrichment (6-mer frequency, TF over GST control) and the binding signal (GABPA) is reported as 1.22 fold enrichment (6-mer frequency, TF over GST control). The binding signal (ERG) was 1.26 fold enrichment (6-mer frequency, TF over GST control), the binding signal (ELF1) was 1.24 fold enrichment (6-mer frequency, TF over GST control) and the binding signal (EHF) was 1.34 fold enrichment (6-mer frequency, TF over GST control). For the same sequence, the binding signal (SPI1) was 1.25 fold enrichment (6-mer frequency, TF over GST control), the binding signal (SPIB) was 1.18 fold enrichment (6-mer frequency, TF over GST control) and the binding signal (ELK3) was 1.26 fold enrichment (6-mer frequency, TF over GST control). The binding signal (FEV) was 1.31 fold enrichment (6-mer frequency, TF over GST control), the binding signal (ETV5) was 1.18 fold enrichment (6-mer frequency, TF over GST control) and the binding signal (HSF1) was 1.08 fold enrichment (6-mer frequency, TF over GST control). For the same sequence, the binding signal (SPIC) was 1.2 fold enrichment (6-mer frequency, TF over GST control), the binding signal (ELF4) was 1.37 fold enrichment (6-mer frequency, TF over GST control) and the binding signal (ELK4) was 1.39 fold enrichment (6-mer frequency, TF over GST control). The binding signal (ETV2) was 1.25 fold enrichment (6-mer frequency, TF over GST control), the binding signal (ELF3) was 1.26 fold enrichment (6-mer frequency, TF over GST control) and the binding signal (CRX) was 1.1 fold enrichment (6-mer frequency, TF over GST control). For the same sequence, the binding signal (ETV1) was 1.35 fold enrichment (6-mer frequency, TF over GST control).
